Data on 87 compounds can be found in PubChem BioAssay AID1851 (National Center for Advancing Translational Sciences (NCATS), 2009).

Where “and” joins values, the source holds several entries; their conditions need not be identical. Identical values can stand only once. The campaign covered roughly 16,000 compounds. About 5,100 (32%) were called active. Not shown: some 25% with an inconclusive outcome. The list shows a part of the results. Values without a mark were called inactive. The call rests on the fitted dose curve; in most records, active means well fitted curve in the direction sought with a large enough effect; inconclusive means small, poorly fitted or top-dose-only effect, or effect the other way; inactive means no such curve, though single readings can be large or run the other way. Square brackets hold non-standard residues; d marks the D form. Peptide text beside a SMILES is read from it.
On the % scale 0 is the no-effect control and ±100 the full control effect.

Chain of Cytochrome P450 3A4 (Homo sapiens) (P08684 whole entry, looked up): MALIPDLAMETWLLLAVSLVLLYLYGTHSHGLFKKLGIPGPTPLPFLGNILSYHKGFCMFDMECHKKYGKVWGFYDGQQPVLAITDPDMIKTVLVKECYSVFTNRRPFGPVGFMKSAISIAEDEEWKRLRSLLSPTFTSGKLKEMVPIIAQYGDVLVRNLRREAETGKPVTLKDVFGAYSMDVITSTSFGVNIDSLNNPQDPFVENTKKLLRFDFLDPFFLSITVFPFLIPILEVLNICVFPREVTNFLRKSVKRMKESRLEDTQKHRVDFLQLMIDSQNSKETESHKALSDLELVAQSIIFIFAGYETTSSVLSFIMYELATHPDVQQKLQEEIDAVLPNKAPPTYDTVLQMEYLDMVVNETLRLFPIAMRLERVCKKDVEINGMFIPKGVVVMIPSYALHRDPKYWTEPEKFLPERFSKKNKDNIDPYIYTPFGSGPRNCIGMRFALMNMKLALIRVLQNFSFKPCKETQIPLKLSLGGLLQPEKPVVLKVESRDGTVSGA

This assay has as its target Cytochrome P450 3A4 (Homo sapiens) (UniProt P08684). Nature of the assay: Cytochrome panel assay with activity outcomes. The conditions noted are these: recombinant CYP, pro-luciferin dealkylation, luminescence, p450-cyp3a4; series mostly up to 57.1 µM; activity, negative = inhibition: at the top concentration.
`C[N+](C)(C)c1ccc([C@H](N)C(=O)O)cc1`: the “activity, negative = inhibition” value was 1.95% [at 11.4 µM]. As to `N[C@H](CO)C(=O)NCC(=O)O` (H-[dS]-Gly-OH), the activity, negative = inhibition is -1.48% [at 11.4 µM]. The same measure, in the same setting: under `CCn1c(O)c(/C=C2\C=Nc3ccccc32)sc1=Nc1ccc(C)cc1` stands -3.41% [at 2.29 µM]. Consider `O=C(Nc1ccccc1)N1CC[C@@]2(CCCN(C(=O)c3ccco3)C2)C1`, for which the “activity, negative = inhibition” value is -27.6%. With `CC(C)(C)NC[C@@H](O)c1ccc(O)c(CO)n1`, the activity, negative = inhibition is 2.12% [at 11.4 µM]. As to `Cc1ccc(NC(=O)C2CCN(S(=O)(=O)c3c(C)n[nH]c3C)CC2)nc1`, the “activity, negative = inhibition” value is -20.6%. `COc1ccccc1NC(=O)c1nc[nH]c1C(=O)Nc1ccccc1OC`: the “activity, negative = inhibition” value is 16.7%. On the same count and under the same terms, under `CS(=O)(=O)N1CCC2(CC1)CN(Cc1cc(C(F)(F)F)cc(C(F)(F)F)c1)C2` stands -22.2%. For `Cc1ccc(C(=O)NCCNc2ccc(Cl)cc2[N+](=O)[O-])o1`, the AC50 is 6.31 µM (active). Still for that read-out and setting: the result for `O=C(CS(=O)c1cccc(Cl)c1)Nc1ccccc1Cl` (configuration not stated) reads 14.1 µM (active). `O=C(Nc1ccccc1)N1CCCC2(CCN(C(=O)c3cc(C(F)(F)F)cc(C(F)(F)F)c3)CC2)C1`: the AC50 was 15.8 µM (active). As to `Cc1cccc(C(=O)Nc2nnc(-c3ccc(C(C)(C)C)cc3)s2)c1`, the “activity, negative = inhibition” value was 16%.

Regarding `CC(C)C(=O)NCCn1ccc2ccccc21`, the AC50 is 12.6 µM (active). For `CCOC(=O)c1cnc(SCCc2ccccc2)nc1N`, the “activity, negative = inhibition” value is -14.7%. On to `CSc1ccc2nnc(-c3cccc(F)c3)n2n1`, for which the “activity, negative = inhibition” value is 0.102%. Still for that read-out and setting: under `CO[C@@H](NC(N)=O)C(=O)O` stands -10.7% [at 11.4 µM]; under `CO[C@@H]1COC(=O)[C@H]2CCCN2C(=O)[C@@H](C)COC(=O)CCC[C@H]1C`, -20.2% [at 11.4 µM]. Consider `CN(Cc1ccco1)c1ncnc2ccc(-c3ccc4c(c3)OCO4)cc12`, for which the AC50 is 2.51 µM (active). On to `COc1cccc(-c2ccc3ncnc(N(C)Cc4ccco4)c3c2)c1`, for which the AC50 is 12.6 µM (active). With `COc1c(Cl)cc(Cl)cc1CNCCNCC(C)O` (configuration not stated), the “activity, negative = inhibition” value was 15.3%. Turning to `Cc1cc2c(nc1C)CCCCN2C[C@H](C)O/N=C\[C@@H](C)[C@H](OCc1ccccc1)C(C)C`, the AC50 is 3.98 µM (active). In the case of `OC(COCC1COc2ccccc2O1)CN1CCN(c2ccccc2F)CC1` (configuration not stated), the “activity, negative = inhibition” value is -2.81%. The same measure, in the same setting: the result for `OCCN(CO)CO` reads -1.86% [at 11.4 µM]. The same measure, in the same setting: under `Cc1nc(S(=O)(=O)N2CCOCC2)c(C#N)c(C)c1Cl` stands -9.65%. In the case of `CC(C)Oc1ccc2c(=O)c3cc(C(=O)O)ccc3oc2c1`, the “activity, negative = inhibition” value is -21.8%. With `CCOC(=O)CCN1C(=O)[C@H]2[C@@H]3[C@H](O)[C@H](O)CC(=O)[C@H]3CC[C@H]2C1=O`, the activity, negative = inhibition was -4.78% [at 11.4 µM] and -14.8% [at 11.4 µM]. Same read-out and setting: under `Cc1ccc(C2C(C=Nc3c(C)n(C)n(-c4ccccc4)c3=O)=C(c3ccccc3)Oc3ccccc32)cc1` (configuration not stated) stands -22.8%.

With `C=CCn1c(=O)c2c(nc(-c3ccc(S(=O)(=O)O)cc3)n2C)n(C)c1=O`, the “activity, negative = inhibition” value is 2.84%. Take `COc1ccc(Oc2ncc3nc(-c4cccc(C#N)c4)c(=O)n(Cc4cccc(OC)c4)c3n2)cc1`: the AC50 was 2 µM (active). With `O=C(O)[C@@H]1Cc2c([nH]c3ccccc23)[C@@H](CCCCO)N1`, the activity, negative = inhibition was 1.47% [at 11.4 µM]. Take `O=C1CS/C(=C\[N+](=O)[O-])N1c1ccc(OC(F)(F)F)cc1`: the “activity, negative = inhibition” value is -23.8%. With `O=Nc1ccc(NOC(=O)c2ccc(Br)cc2)cc1`, the “activity, negative = inhibition” value was 8.94%.

On to `Cc1sc(N/N=C/c2cccnc2)nc1-c1ccccc1`, for which the activity, negative = inhibition was 20.5% [at 2.29 µM]. The same measure, in the same setting: the result for `COCC(=O)N1CCC2(CC1)CCN(c1ccccn1)CC2` reads 3.62%; that for `CCN(c1nc(N)c(C(=O)N=C(N)N)nc1Cl)C(C)C`, -18.6%. A word on the AC50: it is the midpoint of the concentration-response curve, whichever way the signal moves. Take `CCCCCCc1nc2ccccc2c(=O)n1NC(=O)c1c(O)c2c(n(CC(C)C)c1=O)CCCC2`: the activity, negative = inhibition is 10% [at 2.29 µM]. As for `CCOc1cc(NC(=S)NCC2CCCO2)c(OCC)cc1NC(=O)c1cccc(C)c1` (configuration not stated), the AC50 is 12.6 µM (active). Consider `CC(C)(C)C(=O)OCc1cn(-c2ccc(Cl)cc2)nn1`, for which the “activity, negative = inhibition” value is -21.3%. In the case of `O=c1oc2cc(Oc3ccc(C(F)(F)F)cc3[N+](=O)[O-])ccc2c2c1CCCC2`, the “activity, negative = inhibition” value was -23.2%.

`N#Cc1c(-c2ccc(Cl)cc2)nc2n(c1=O)CCCS2`: the “activity, negative = inhibition” value is -15.8%. Still for that read-out and setting: under `Cc1ccc(OCC(=O)NNC(=O)CCC(=O)NCc2ccccc2)cc1` stands -28.6%.

Turning to `c1ccc(-c2nc(CSc3n[nH]c(-c4cccs4)n3)cs2)cc1`, the AC50 is 6.31 µM (active).

`O=S(=O)(CC(O)COc1ccccc1Cl)c1ccccc1` (configuration not stated): the activity, negative = inhibition is -5.32% [at 11.4 µM].

For `COc1ccc(CNc2nc(-c3ccc4c(c3)OCO4)nc3ccccc23)c(OC)c1`, the half-maximal activity concentration (AC50) is 1.26 µM (active). As for `COC(=O)c1ccc(NC(=S)N2CCN(Cc3cccc(C)c3)CC2)cc1`, the AC50 is 12.6 µM (active). For the compound `O=C1C[C@H](c2ccccc2)[C@@H](c2ccc(Br)cc2)O1`, the activity, negative = inhibition was 1.97% [at 11.4 µM]. As for `CCOc1ccc(C(=O)NC(=S)N(Cc2ccccc2)Cc2ccccc2)cc1`, the AC50 is 10 µM (active).

`CCCCC[C@H](O)c1cccc(OCc2ccc3ccccc3n2)c1`: the AC50 was 12.6 µM (active).

Consider `COc1ccc(N(C)C(=O)c2ccc3nc(-c4ccccc4)c(-c4ccccc4)nc3c2)cc1`, for which the AC50 is 7.94 µM (active).

As for `COc1ccc(CN[C@H](C)C(=O)O)cc1`, the activity, negative = inhibition was 0.14% [at 11.4 µM]. Still for that read-out and setting: the result for `Cc1nnc(NC(=O)CSc2ncnc3c2cnn3-c2ccccc2C)s1` reads -12.1%. Regarding `COc1ccc(CCNC(=O)c2ccc3c(=O)n(Cc4ccco4)c(=S)[nH]c3c2)cc1OC`, the AC50 was 0.631 µM (active).

Take `CCSc1nnc(NC(=O)CSc2nc3c(cc2C#N)CCCC3)s1`: the AC50 was 10 µM (active). As for `CCOC(=O)c1oc2ccccc2c1NC(=O)c1cc(OC)cc(OC)c1`, the AC50 was 7.94 µM (active).

As to `Cc1nn(-c2ccc(F)cc2)c(C)c1NS(=O)(=O)c1ccc2ccccc2c1`, the AC50 was 4.47 µM (active). The same measure, in the same setting: the result for `CCCOc1ccc(Cn2c(C)nc([N+](=O)[O-])c2SCC(O)COC)cc1[N+](=O)[O-]` (configuration not stated) reads 14.1 µM (active). For `COc1ccc2c(c1)-c1c(sn(-c3ccc(OC)c(OC)c3)c1=S)C(C)(C)N2`, the activity, negative = inhibition is -15.9% [at 2.29 µM]. With `Cc1cccn2c(=O)c(/C=N/O)c(N3CCCC3)nc12`, the AC50 is 12.6 µM (active).

Take `Cc1sc(NC(=O)C2CCCCC2C(=O)O)c(C(N)=O)c1C` (configuration not stated): the “activity, negative = inhibition” value was 14.4% [at 2.29 µM].

Take `O=S1(=O)[C@H]([C@H]2CC3c4ccccc4C2c2ccccc23)[C@@H](N2CCCCC2)[C@@H]1c1ccccc1`: the AC50 is 1 µM (active). In the case of `COC(=O)[C@@]1(Cc2ccccc2)[C@H]2c3cc(C(=O)N4CCCC4)n(C)c3C[C@H]2CN1C(=O)c1ccccc1`, the AC50 is 3.98 µM (active). Turning to `C[C@H](CN(C)C)C(=O)c1ccccc1C(=O)O`, the activity, negative = inhibition is -12.4% [at 11.4 µM]. Turning to `Cc1ccc2nc(NC(=O)COC(=O)c3ccc(Br)o3)sc2c1`, the AC50 was 15.8 µM (active). Same read-out and setting: the result for `NCCCCCc1nnc(SCc2ccc(Cl)cc2Cl)o1` reads 12.6 µM (active); that for `C=CCSc1nc2ccccc2n1C(=O)/C=C/c1cc(OC)c(OC)c(OC)c1`, 7.94 µM (active). Still for that read-out and setting: under `CC(=O)N[C@@H](c1ccccc1)[C@]1(C)C[C@H]1[C@@H](C)C(=O)Nc1ccc2ccccc2c1` stands 7.94 µM (active). On to `CO[C@H]1[C@@H](OC(N)=O)[C@H](O)[C@@H](Oc2ccc3c(O)c(NC(=O)c4ccc(O)c(CC=C(C)C)c4)c(=O)oc3c2C)OC1(C)C`, for which the “activity, negative = inhibition” value was -7.19% [at 25.6 µM]. Turning to `CC(C)NCCCOc1ccc(Cl)cc1Br`, the activity, negative = inhibition was 6.16% [at 2.29 µM]. For `Cc1sc2c(c1C)c(=O)n(-c1ccccc1)c1nnc(C)n21`, the “activity, negative = inhibition” value is -6.33%. With `Cc1nnc(NS(=O)(=O)c2ccc(N)cc2)s1`, the activity, negative = inhibition was -9.45% [at 25.6 µM]. In the case of `CC(C)(C)c1cc(/C=C(\C#N)C(N)=S)cc(C(C)(C)C)c1O`, the concentration at half-maximal activity (AC50) is 3.98 µM (active). Turning to `COc1ccc([C@H](O)c2ccccn2)cc1`, the activity, negative = inhibition is -5.07% [at 11.4 µM].

As to `O=C(CN1C(=O)C2C3C=CC(C3)C2C1=O)Nc1ccc2c(c1)OCCO2` (configuration not stated), the half-maximal activity concentration (AC50) was 25.1 µM (active). The same measure, in the same setting: the result for `O=C(Nc1ccc2ccccc2c1)[C@H]1C[C@@H]1[C@H](NP(=O)(c1ccccc1)c1ccccc1)c1ccccc1` reads 2.51 µM (active). With `CCSc1nnc(NC(=O)Cc2ccccc2OC)s1`, the “activity, negative = inhibition” value was -9.72%.

For the compound `C[C@@H](c1ccccc1)N1C(=O)[C@H]2[C@H]3[C@H](O)[C@H](O)C/C(=N/OC[C@@H](O)COCc4ccco4)[C@@H]3CC[C@@H]2C1=O`, the AC50 was 3.16 µM (active). With `Cc1cc(OCC(F)(F)C(F)(F)C(F)(F)C(F)(F)C(F)(F)C(F)F)nc(N)n1`, the “activity, negative = inhibition” value was -27.6%. With `O=c1c2ccccc2nnn1CSc1nnc(COc2ccc(Cl)cc2)n1Cc1ccco1`, the AC50 was 12.6 µM (active).

Consider `O=CN[C@@H](Cc1cnc[nH]1)C(=O)O`, for which the activity, negative = inhibition was -4.87% [at 11.4 µM]. The same measure, in the same setting: under `O=C(O)CC[C@@H](C(=O)O)N1C(=O)[C@@H]2[C@@H]3CC[C@H](C3)[C@@H]2C1=O` stands -4.14% [at 11.4 µM].

Turning to `CO[C@@H]1COC(=O)[C@@H](CCSC)NC(=O)C/C=C\[C@@H](C)COC(=O)[C@H](C)NC(=O)C/C=C\[C@H]1C`, the activity, negative = inhibition is -17.8% [at 11.4 µM]. The same measure, in the same setting: the result for `CC(=O)OC[C@H]1O[C@@H](ON=C(C)C)[C@H](OC(C)=O)[C@@H](OC(C)=O)[C@H]1OC(C)=O` reads -17.9% [at 11.4 µM].

On to `Clc1ccccc1-c1nc(NCc2cccs2)c2ccccc2n1`, for which the AC50 is 6.31 µM (active). Still for that read-out and setting: the result for `Cc1cc(O)c(/C=N/Nc2cccc(Cl)c2)c(=O)o1` reads 5.62 µM (active). On to `CCCCn1c(NCc2ccccc2NS(=O)(=O)c2ccc(C)cc2)nc2ccccc21`, for which the AC50 was 3.55 µM (active).

With `CCCN(CCC)CCCNC(=O)c1ccc2c(c1)N(CC)C(=O)c1ccccc1S2=O` (configuration not stated), the “activity, negative = inhibition” value is -23.9%. As to `Cc1ccc(-[n+]2cc(=O)o[nH]2)cc1`, the activity, negative = inhibition is -10.5% [at 11.4 µM].
